Some test systems named below: SR leukemia; RPMI-8226 leukemia; OVCAR-8 ovarian; OVCAR-5 ovarian; OVCAR-4 ovarian; SK-OV-3 ovarian; IGROV1 ovarian; OVCAR-3 ovarian; HS 578T breast; NCI/ADR-RES ovarian; T-47D breast; BT-549 breast; MDA-MB-435 melanoma; SW-620 colon; MCF7 breast; HCT-116 colon; HCC-2998 colon; KM12 colon.
Holding throughout (test): NCI-60 one-dose screen, 48 h (100 = growth as untreated, 0 = no growth, -100 = all killed)
Common to all, as to settings: 10 µM unless noted

Drawing on PubChem BioAssay (NCI), this text covers growth for seven compounds.

About 83,000 compounds went through this panel and 20% of them were active in at least one assay; those are over-represented in the sample as a whole.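 Activity criterion: percent growth below 10, measured after cells in 96-well plates were exposed to a single compound concentration for 48 hours.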 A number with no mark means an inactive call. Active and inactive are the calls of the source.

Regarding `CC(Sc1ccccc1)C(=O)O` (configuration not stated), the growth in the assay on SR leukemia is 153%; in the assay with RPMI-8226 leukemia, 117%; with OVCAR-8 ovarian, 99.5%; in the assay with OVCAR-5 ovarian, 106%; in the assay with OVCAR-4 ovarian, 102%; in the assay with SK-OV-3 ovarian, 97.3%. For the same compound, the growth in the assay on IGROV1 ovarian was 81.4%; in the assay on OVCAR-3 ovarian it was 106%; in the assay on HS 578T breast, 115%; with NCI/ADR-RES ovarian it was 111%; with T-47D breast it was 105%; in the assay with BT-549 breast, 96.5%. For the same compound, the growth in the assay with MDA-MB-435 melanoma is 96.5%; in the assay on SW-620 colon, 102%; with MCF7 breast, 99.5%; in the assay with HCT-116 colon it was 88%; with HCC-2998 colon, 120%.

Regarding `Nc1nc(Nc2ccc(F)cc2)nn1C(=O)c1cc(Cl)ccc1Cl`, the growth is 37.5% in the assay with SR leukemia; 97.1% with RPMI-8226 leukemia; 68.4% with OVCAR-8 ovarian; 59.5% in the assay with OVCAR-5 ovarian; 92.8% in the assay on OVCAR-4 ovarian; 118% in the assay on SK-OV-3 ovarian. Besides, the growth was 62.6% in the assay with IGROV1 ovarian; 72.7% in the assay on OVCAR-3 ovarian; 56.1% with HS 578T breast; 69.1% with NCI/ADR-RES ovarian; 84.9% in the assay on T-47D breast; 80% in the assay on BT-549 breast. The growth in the assay on MDA-MB-435 melanoma was 88.8%; in the assay with SW-620 colon it was 71.4%; in the assay with MCF7 breast it was 48.8%; in the assay with HCT-116 colon, 58.6%; with HCC-2998 colon, 86.3%.

In the case of `C[N+]1=C(/C=C\C=C\c2ccccc2)C(C)(C)c2ccccc21`, the growth was -14.3% (active) in the assay with SR leukemia; -25.5% (active) in the assay on RPMI-8226 leukemia; 12.2% in the assay with OVCAR-8 ovarian; 45.1% in the assay on OVCAR-5 ovarian; 39.9% in the assay with OVCAR-4 ovarian; 92.8% with SK-OV-3 ovarian. The growth in the assay with IGROV1 ovarian was 19.9%; with OVCAR-3 ovarian, -4.63% (active); in the assay on HS 578T breast, 25%; in the assay on NCI/ADR-RES ovarian, 75.3%; with T-47D breast it was -1.09% (active); with BT-549 breast it was 22.5%. In addition, the growth with MDA-MB-435 melanoma is 9.04% (active); in the assay on SW-620 colon, 19.8%; in the assay on MCF7 breast, 7.58% (active); with HCT-116 colon, 14.3%; with HCC-2998 colon it was 47.9%.

On to `CCNC(=O)Nc1ncccc1OCc1ccc(F)cc1`, for which the growth in the assay on SR leukemia is 105%; in the assay on RPMI-8226 leukemia, 106%; with OVCAR-8 ovarian it was 109%; in the assay with OVCAR-5 ovarian it was 92.4%; in the assay with OVCAR-4 ovarian, 96.4%; in the assay with SK-OV-3 ovarian, 94.2%. In addition, the growth with IGROV1 ovarian was 102%; in the assay on OVCAR-3 ovarian, 102%; in the assay on HS 578T breast it was 112%; with NCI/ADR-RES ovarian, 93.4%; in the assay on T-47D breast it was 90.3%; with BT-549 breast, 114%. In addition, the growth was 101% in the assay with MDA-MB-435 melanoma; 104% with SW-620 colon; 84% in the assay on MCF7 breast; 97.9% in the assay with HCT-116 colon; 91.2% with HCC-2998 colon.

Consider `O=C1C(N2CCOCC2)=C(I)C(=O)c2ncccc21`, for which the growth with SR leukemia is 19.2%; with RPMI-8226 leukemia it was 91.2%; in the assay with OVCAR-8 ovarian it was 69.5%; in the assay with OVCAR-5 ovarian, 97.8%; in the assay on OVCAR-4 ovarian it was 59%; with SK-OV-3 ovarian, 79.3%. The growth in the assay on IGROV1 ovarian is 54.5%; with OVCAR-3 ovarian, 69.8%; in the assay with HS 578T breast, 65.1%; with NCI/ADR-RES ovarian, 75.4%; in the assay with T-47D breast it was 53.7%; in the assay on BT-549 breast, 87.1%. The growth with MDA-MB-435 melanoma was -69.4% (active); in the assay with SW-620 colon, 69.2%; in the assay with MCF7 breast, 41.3%; in the assay with HCT-116 colon, 49.4%; in the assay with HCC-2998 colon it was 86.8%; with KM12 colon, 91.8%.

Turning to `COc1ccccc1/C=C1\COc2ccc(O)cc2C1=O`, the growth in the assay with SR leukemia is 11.5%; in the assay on RPMI-8226 leukemia it was 4.74% (active); in the assay with OVCAR-8 ovarian it was 49.4%; in the assay on OVCAR-5 ovarian, 103%; in the assay with OVCAR-4 ovarian, 81.2%; with SK-OV-3 ovarian, 99.1%. The growth was 84.7% in the assay with IGROV1 ovarian; 76.2% with OVCAR-3 ovarian; 83.5% in the assay with HS 578T breast; 38.1% in the assay on NCI/ADR-RES ovarian; 82.8% with T-47D breast; 76.2% in the assay on BT-549 breast. For the same compound, the growth with MDA-MB-435 melanoma is 14.9%; in the assay with SW-620 colon, 9.45% (active); with MCF7 breast it was 12.8%; in the assay with HCT-116 colon it was 42%; in the assay on HCC-2998 colon, 113%; in the assay with KM12 colon it was 16.6%.

On to `CC(C)=CCc1cc(O)c(O)c2oc3cc(O)cc(O)c3c(=O)c12`, for which the growth in the assay on SR leukemia was 25.9%; in the assay with RPMI-8226 leukemia, 48.2%; with OVCAR-8 ovarian it was 51.1%; in the assay on OVCAR-5 ovarian, 75%; in the assay on OVCAR-4 ovarian, 62.5%; in the assay on SK-OV-3 ovarian, 65.7%. Further, the growth is 55% with IGROV1 ovarian; 67.4% with OVCAR-3 ovarian; 92.2% in the assay with HS 578T breast; 28.2% with NCI/ADR-RES ovarian; 69.5% in the assay with T-47D breast; 75.1% with BT-549 breast. Also, the growth with MDA-MB-435 melanoma was 61.1%; with SW-620 colon it was 61.9%; in the assay with MCF7 breast, 91.6%; in the assay on HCT-116 colon it was 43.1%; in the assay with HCC-2998 colon, 104%; in the assay on KM12 colon, 59.8%.
